Assay results published in PubChem BioAssay AID686978 (National Center for Advancing Translational Sciences (NCATS), 2013).
Out of some 420,000 compounds screened, about 64,000 (15%) were called active. Not shown: some 27% with an inconclusive outcome. A selection follows. A number with no mark means an inactive call. The call rests on the fitted dose curve; in most records, active means well fitted inhibition curve with a large enough effect; inconclusive means small, poorly fitted or top-dose-only effect; inactive means flat fitted curve, though single readings scatter.

assay: qHTS for Inhibitors of human tyrosyl-DNA phosphodiesterase 1 (TDP1): qHTS in cells in absence of CPT; details: DT40 Tdp1-/- hTDP1 cells, no CPT, ATP luminescence, 48 h; activity change, negative = growth inhibition: at 46.2 µM (top of the series); further: nearly all actives have a fitted effect of over 55% in size
From the text: Human tyrosyl-DNA phosphodiesterase 1 (TDP1) is a novel repair gene, and we propose to use it as a new target for anticancer drug development. TDP1 is not an essential protein, but under treatment with topoisomerase I poison (camptothecin: CPT), TDP1 works as a critical factor for cell survival. To directly identify novel TDP1 inhibitors active in a cellular environment, we have knocked-out the Tdp1 gene in chicken DT40 cells (Tdp1-/-) and generated a complemented counterpart cells that contains a stable transfection of the human TDP1 gene (Tdp1-/-;hTDP1 cells). For the primary screen, Tdp1-/-;hTDP1 cells will be exposed to small molecules in the presence or absence of CPT, and their growth kinetics will be evaluated after 48 hours by measuring ATP activity. […] The hit compounds will then be evaluated in the presence or absence of CPT using Tdp1-/- cells. […] In tertiary assays, biochemical gel-based assays will be used to assess whether the hit compounds specifically target TDP1.
To this end, we have screened this cell line against the MLSMR in two primary screens. In one screen we add CPT and in the other we screen in the absence of CPT; this AID represents the screen where CPT was absent.
NIH Chemical Genomics Center [NCGC]
NIH Molecular Libraries Probe Centers Network [MLPCN]
Assay Submitter (PI): Yves Pommier, NCI
DT40-hTDP1 cells without 20 nM Camptothecin (add 20 microL of DMSO in 1 L of cell culture medium) were dispensed at 400 cells/5microL/well in tissue culture treated 1536-well white wall/solid bottom assay plates (Greiner Bio-One North America, NC, U.S.A.) using a Multidrop Combi 8 channel dispenser (Thermo Fisher, Waltham, MA, USA). 23 nL compounds and controls were transferred using the pin tool (Kalypsys, San Diego, CA, USA) to the assay plates. The assay plates were then incubated at 37 masculineC for a minimum 48 hr. Three microL of Cell Titer Glo solution was added to the plates and incubated at RT in dark for 30 min. Luminescence was read using ViewLux (Perkin Elmer) with 1 sec exposure slow speed, high gain and 2x binning.
On the % scale 0 is the no-effect control and ±100 the full control effect; potency means the concentration at half of the fitted maximal effect.

| Compound | activity change, negative = growth inhibition [%] | Potency |
| --- | --- | --- |
| CC(CCn1cccn1)NC(=O)CCc1nnc(CCc2ccccc2)o1 (centres undefined) | 13.7 |  |
| c1ccc(NCc2cccc3ccccc23)nc1 | 2.55 |  |
| C(=N\n1cnnc1)/c1cccnc1 | 0.108 |  |
| COc1ccc(C(=O)c2c(C)c(CCC#N)n3ccccc23)c(OC)c1 |  | 20.6 µM (active) |
| O=C(CN1C(=O)c2cccc3cccc(c23)C1=O)N1CCCCC1 | -23.4 |  |
| O=C(N/N=C/c1ccco1)c1ccc(NC(=O)C2CC2)cc1 | -9.36 |  |
| COC(=O)Cc1ccc(NC(=S)NCc2ccco2)cc1 | -22.3 |  |
| Cc1ccc2c(c1)N(CC(=O)N1CCOCC1)C(=O)CO2 | 5.74 |  |
| Cc1cccc(N2CCN(c3ccc(C(N)=O)cc3[N+](=O)[O-])CC2)c1C | -4.39 |  |
| Cc1ccccc1OCCC(=O)Nc1c(C)n(C)n(-c2ccccc2)c1=O | 0.764 |  |
| Cc1ccccc1NC(=O)N1CCCC1C(=O)NCc1ccccc1 (centres undefined) | 22.4 |  |
| CSCCC(Nc1ccc(S(=O)(=O)N2CCOCC2)cc1[N+](=O)[O-])C(=O)OCC(=O)N(C(C)C)C(C)C (centres undefined) | -4.59 |  |
| Cc1cc(C)cc(N(CC(=O)NC2CCCC2)C(=O)CCC(=O)Nc2nccs2)c1 | -15.3 |  |
| CCOC(=O)c1c(S(=O)(=O)NCC(=O)Nc2ccc(C)cc2)c(C)n(C)c1C | 8.47 |  |
| Cc1cc(C)c(NC(=O)CSc2nc3ccncc3[nH]2)c(C)c1 | -13.4 |  |
| CCOC(=O)CSc1nc2ccc(C)cc2[nH]1 | -12.5 |  |
| CC(=O)c1cccc(NC(=O)CSc2nc3c(c(=O)[nH]2)CCC3)c1 | -13.9 |  |
| COc1ccc(-c2cc(-c3nc(-c4cc(OC)c(OC)c(OC)c4)no3)[nH]n2)c(OC)c1 |  | 13 µM (active) |
| CCOC(=O)C1(CC2CCCCO2)CCN(Cc2nc(-c3cccs3)oc2C)CC1 (centres undefined) |  | 16.4 µM (active) |
| O=C(CCN1Cc2ccccc2OC(c2ccccc2)C1)N[C@@H]1CS(=O)(=O)C[C@H]1O (some centres undefined) | -13.3 |  |
| O=C(Nc1ccccn1)C1CCN(S(=O)(=O)c2ccccc2)CC1 |  | inactive |
| O=C(Oc1cccc(C(=S)N2CCOCC2)c1)c1cccc(Cl)c1 | -8.76 |  |
| Cc1ccc(NC(=O)CSc2nc3c([nH]c4ccccc43)c(=O)n2-c2ccccc2)c(C)c1 |  | 16.4 µM (active) |
| CC(NC(=O)c1cc(=O)[nH]c2ccccc12)c1ccc(F)cc1F (centres undefined) | -17.3 |  |
| CC(C)(C)OC(=O)NC(Cc1ccccc1)C(=O)NC(CSC1CCCCO1)C(=O)NN (centres undefined) | 0.0689 |  |
| c1ccc2c(c1)CSc1sccc1C2=C1CCNCC1 |  | 16.4 µM (active) |
| COc1ccccc1OCc1nnc(SCC(N)=O)n1-c1ccccc1 | -2.24 |  |

| Compound | activity change, negative = growth inhibition [%] | Potency |
| --- | --- | --- |
| COc1ccc(S(=O)(=O)N(C)C)cc1NC(=O)CSc1ncccn1 |  | 13 µM (active) |
| COc1ccc(C(=O)NC(=S)NNC(=O)CCc2ccccc2)cc1 |  | 6.51 µM (active) |
| CSc1ncnc2c1ncn2CCCNCc1ccco1 | -3.83 |  |
| Cc1cc(=O)oc2cc(OC(C)C(=O)Nc3ccc(N4CCOCC4)cc3)ccc12 (centres undefined) | -14.8 |  |
| Cc1c(CN2CCC(C)CC2)c(=O)n(-c2ccccc2)n1C | 0.472 |  |
| O=C(Cn1c(-c2cncs2)nc2ccccc21)NC1CCCC1 | -9.17 |  |
| Cc1ccccc1/C=C\c1nc(O)c([N+](=O)[O-])c(=O)[nH]1 | 1.57 |  |
| N/C(=N/O)c1cccn1Cc1ccccc1[N+](=O)[O-] | 1.55 |  |
| COCCCNC(=O)c1ccc(CNS(=O)(=O)c2ccc(NC(C)=O)cc2)cc1 | -2.52 |  |
| Cc1cc(C(=O)N2CCC(C(=O)O)CC2)c(C(F)(F)F)o1 | 5.7 |  |
| NC(=O)CC[C@@H]1NC(=O)[C@H](CO)NC(=O)c2cc([N+](=O)[O-])cc(I)c2NCC[C@@H](C(N)=O)NC1=O | -1.82 |  |
| Cc1ccc(NC(=O)Cc2nnc(SCC(=O)Nc3nncs3)n2C)cc1 | 1.58 |  |
| COc1ccccc1CNCc1ccc(C(=O)O)s1 | 1.39 |  |
| COc1ccc(C(=O)CSc2nnc(-c3ccco3)o2)cc1 | -17.3 |  |
| OC(COc1ccc2c(c1)CCC2)CN1CCN(c2cccc(Cl)c2)CC1 (centres undefined) |  | 18.4 µM (active) |
| Cc1sc2ccccc2c1CNC[C@H]1O[C@@H](n2ccc(=O)[nH]c2=O)[C@H](O)[C@@H]1O | 1.3 |  |
| CC(c1ccccn1)N(CCN(C)C)C(=S)Nc1ccccc1F (centres undefined) | -10.4 |  |
| O=C(c1cc(COc2ccc(F)cc2F)on1)N1CCOCC1 | 3.74 |  |
| O=C(C1CC(=O)N(C2CCCCC2)C1)N1CCN(c2ccccc2)CC1 (centres undefined) | -17.8 |  |
| CN(Cc1ccc(CNC[C@H]2O[C@@H](n3cnc4c(N)ncnc43)[C@H](O)[C@@H]2O)o1)S(C)(=O)=O | -13.6 |  |
| COC(=O)[C@@H]1C[C@H]2CC[C@H](O)C[C@H]2N1Cc1ccc(N2CCN(C)CC2)cc1 | 9.08 |  |
| [O-][n+]1c2c(nn1-c1ccc(Cl)c(Cl)c1)-c1nonc1CC2 | -14.7 |  |
| O=C(NCCCc1ccccc1)c1cc(COc2c(F)cccc2F)on1 | -0.395 |  |
| Cc1ccc(/C=N/NC(=O)CSc2nc3ccccc3o2)cc1 |  | 23.1 µM (active) |
| COc1ccc(-c2csc(Nc3cccc(C)n3)n2)cc1OC |  | 25.9 µM (active) |
| Nc1nonc1-c1nc2ccccc2n1CCC(=O)O | -11.1 |  |
| c1ccc2c(c1)OCC(c1nn3cnnc3s1)O2 (centres undefined) | 9.7 |  |
